High-throughput results (PubChem BioAssay)
Mcl-1 Bim block – disrupts Bim peptide binding to human Mcl-1 | inhibition, % at 10 µM | hit rate 0.1% among 190,000 | Bead-based flow cytometry, Bim peptide-Mcl-1 binding | AID 1009 | Q07820; in the data active = inhibition above about 40%;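 note: 0% = no compound tracer wells and 100% = peptide blocker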
Mcl1-Noxa inh – Mcl-1/Noxa interaction inhibition; Q07820; hit rate 1.5% among 220,000; inhibition, % at 21.7 µM; TR-FRET Mcl-1/Noxa peptide binding, 2 h;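 active = compounds that cut the protein-peptide binding signal by more than 50% relative to plate controls in a single-dose test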;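 note: His-tagged Mcl-1 with rhodamine Noxa BH3 peptide and terbium anti-His antibody; 0% = Mcl-1 plus Noxa peptide wells and 100% = peptide-only wells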
MCL1 BIM primary – disrupts human MCL1 binding to BIM-BH3 peptide | GST-MCL1 / FITC-Bim-BH3 fluorescence polarization | inhibition, % at 10.9 µM | hit rate 0.68% among 320,000 | AID 2057;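 active = inhibition above the mean inhibition of all tested compounds plus 3 SD, set per campaign, cut at about 40% in these data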;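 note: 0% = DMSO wells and 100% = unlabeled Bim-BH3 peptide control; higher means more loss of mP so more displacement of Bim peptide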
GLD-1 TGE inh – GLD-1-TGE RNA interaction inhibition (C. elegans). purified GLD-1 + fluorescein TGE RNA, fluorescence polarization. inhibition, % at 5.96 µM. hit rate 0.44% among 320,000;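 active = percent inhibition above a per-plate cutoff, the plate mean of test compounds plus 3 SD, cut at about 30% in these data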;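 note: 0% = DMSO wells with GLD-1 and probe and 100% = wells lacking GLD-1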
Target sequence (Q17339 whole entry, looked up): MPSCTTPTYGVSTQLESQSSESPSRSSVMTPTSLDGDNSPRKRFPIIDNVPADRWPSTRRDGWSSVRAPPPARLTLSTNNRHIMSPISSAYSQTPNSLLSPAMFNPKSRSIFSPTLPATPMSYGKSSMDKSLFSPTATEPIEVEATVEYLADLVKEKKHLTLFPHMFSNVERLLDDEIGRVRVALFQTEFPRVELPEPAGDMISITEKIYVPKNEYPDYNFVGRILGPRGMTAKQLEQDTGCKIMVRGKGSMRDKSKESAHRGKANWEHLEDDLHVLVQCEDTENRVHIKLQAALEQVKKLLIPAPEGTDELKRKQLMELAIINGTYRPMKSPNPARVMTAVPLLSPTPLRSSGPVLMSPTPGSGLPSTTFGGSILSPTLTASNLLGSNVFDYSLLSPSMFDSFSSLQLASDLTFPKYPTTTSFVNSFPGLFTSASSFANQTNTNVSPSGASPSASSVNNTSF
Mcl1-Bid inh – disrupts binding of human Mcl-1 to Bid peptide | TR-FRET Mcl-1/Bid-Dy647 peptide binding, 1536-well | inhibition, % at 21.7 µM | hit rate 0.97% among 220,000 | AID 1021;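 active = compounds that cut the binding signal by more than half at the single screening dose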;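 note: His-tagged Mcl-1 with europium anti-His antibody binding Bid BH3 peptide; 0% = Mcl-1 plus peptide wells and 100% = peptide-only wells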
Bcl-xL primary – inhibitors of human Bcl-xL; Q07817; GST-Bcl-xL / FITC-Bim BH3 peptide fluorescence polarization; inhibition, % at 10.9 µM; hit rate 0.7% among 320,000; AID 2129;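 active = inhibition above the mean of all tested compounds plus 3 SD, cutoff set per campaign, cut at about 30% in these data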;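 note: 0% = DMSO wells and 100% = unlabeled Bim-BH3 peptide competitor; inhibitors lower millipolarization by displacing the labeled peptide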
Target sequence (Q07817 whole entry, looked up): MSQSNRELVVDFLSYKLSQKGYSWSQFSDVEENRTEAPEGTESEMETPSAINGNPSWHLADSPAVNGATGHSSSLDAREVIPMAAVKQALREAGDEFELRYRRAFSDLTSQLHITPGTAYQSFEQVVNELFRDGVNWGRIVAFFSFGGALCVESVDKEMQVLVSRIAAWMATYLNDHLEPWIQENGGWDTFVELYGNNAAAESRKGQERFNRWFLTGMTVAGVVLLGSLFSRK
* hit, by the source's call. Only some compounds are listed: those with a hit (about 2.3% of all), similar ones and a draw of the others.

What do the screens show for `CCOc1ccc(/C=N/n2cc(-c3ccccc3)[nH]c2=S)cc1`?
Mcl-1 Bim block: -9; Mcl1-Noxa inh: 53*; MCL1 BIM primary: -8; GLD-1 TGE inh: 2; Mcl1-Bid inh: -19; Bcl-xL primary: 5

What do the screens show for `COc1cccc(C(=O)Nc2ccc3nc(N4CCN(c5ncccn5)CC4)cc(C)c3c2)c1OC`?
Mcl-1 Bim block: 6; Mcl1-Noxa inh: 74*; MCL1 BIM primary: -15; GLD-1 TGE inh: -9; Mcl1-Bid inh: 83*; Bcl-xL primary: -2

How did O=c1cc(-c2ccccc2)oc2cc(O)c(O)c(O)c12 do in these assays?
GLD-1 TGE inh: -1

Results for O=C(Nc1ccccc1N1CCOCC1)c1ccc(N2CCCC2=O)cc1 ?
MCL1 BIM primary: -7; GLD-1 TGE inh: 7; Bcl-xL primary: -3

Results for C1CCCN(c2nc3nonc3nc2N2CCCCCC2)CC1 ?
Mcl-1 Bim block: -1; Mcl1-Noxa inh: 4; MCL1 BIM primary: -1; GLD-1 TGE inh: 6; Mcl1-Bid inh: -10; Bcl-xL primary: 6

What do the screens show for `CCOc1ccc(CN2CCNC(=O)C2CC(=O)NCCc2ccccn2)cc1` (configuration not stated)?
Mcl-1 Bim block: -2; Mcl1-Noxa inh: 9; MCL1 BIM primary: 8; GLD-1 TGE inh: 12; Mcl1-Bid inh: -17; Bcl-xL primary: 14

How did O=C(Nc1ccc2[nH]c(=S)sc2c1)Nc1ccccc1F do in these assays?
Mcl1-Noxa inh: 55*; MCL1 BIM primary: 6; GLD-1 TGE inh: 4; Mcl1-Bid inh: -147; Bcl-xL primary: 10

What do the screens show for `O=C(O)C/C(=C\c1cccc(NC(=O)c2ccccc2Cl)c1)c1nc2ccccc2s1`?
Mcl1-Noxa inh: 65*; MCL1 BIM primary: -7; GLD-1 TGE inh: 5; Mcl1-Bid inh: -20; Bcl-xL primary: -8

Results for O=C(CN1CCN(c2ccccn2)CC1)N1c2ccccc2Sc2ccc(C(F)(F)F)cc21 ?
Mcl-1 Bim block: 0; Mcl1-Noxa inh: 30; MCL1 BIM primary: 3; GLD-1 TGE inh: 2; Mcl1-Bid inh: 41; Bcl-xL primary: 4

Results for Cc1ccc(-n2nc(-c3ccco3)cc2C(=O)O)c(C)c1 ?
Mcl-1 Bim block: 0; Mcl1-Noxa inh: 79*; Mcl1-Bid inh: -42

How did O=C(c1cc(C2CC2)on1)N1CCCC(N2CCN(c3ccc(F)cc3)CC2)C1 (configuration not stated) do in these assays?
MCL1 BIM primary: 3; GLD-1 TGE inh: 5; Bcl-xL primary: 5

Results for NC(=O)c1ccccc1NC(=O)c1ccc2c(c1)OCO2 ?
MCL1 BIM primary: -5; GLD-1 TGE inh: 6; Bcl-xL primary: 2

What do the screens show for `Cc1cc(NC2C3CC4CC(C3)CC2C4)n2nnnc2n1` (configuration not stated)?
Mcl-1 Bim block: 0; Mcl1-Noxa inh: 27; MCL1 BIM primary: 2; GLD-1 TGE inh: 8; Mcl1-Bid inh: 76*; Bcl-xL primary: 1

What do the screens show for `CN(C)/C=C1/C=C(c2ccccc2)OC1=O`?
Mcl-1 Bim block: -2; Mcl1-Noxa inh: 12; MCL1 BIM primary: -7; GLD-1 TGE inh: 0; Mcl1-Bid inh: -9; Bcl-xL primary: -4

How did COc1cc(/C=C2\SC(N)=NC2=O)cc(Cl)c1O do in these assays?
MCL1 BIM primary: -52; GLD-1 TGE inh: -76; Bcl-xL primary: -29

Results for CC(=O)C[C@@H](O)CC(=O)[C@@H]1OC(=O)[C@H](C)CCCCc2ccccc21 ?
GLD-1 TGE inh: 4

How did COc1cc(/C=N/NC(=O)c2cccc(S(=O)(=O)N3CCCCC3)c2)cc(Br)c1O do in these assays?
Mcl-1 Bim block: 0; Mcl1-Noxa inh: 72*; MCL1 BIM primary: 5; GLD-1 TGE inh: 2; Mcl1-Bid inh: -43; Bcl-xL primary: 3

Results for Cc1nn(CC(=O)Nc2ccc3c(c2)nc2n3CCN(C3CCCCC3)C2)c(=O)c2ccccc12 ?
Mcl-1 Bim block: 2; Mcl1-Noxa inh: 70*; MCL1 BIM primary: 27; GLD-1 TGE inh: 0; Mcl1-Bid inh: -7; Bcl-xL primary: 16

How did CCOc1ccc(C(=O)NCc2ccco2)cc1Cl do in these assays?
MCL1 BIM primary: 8; GLD-1 TGE inh: 2; Bcl-xL primary: 4

Results for Cn1c(N)c(C(=O)Nc2ccc3ccccc3c2)sc1=S ?
Mcl-1 Bim block: -9; Mcl1-Noxa inh: 66*; MCL1 BIM primary: -12; GLD-1 TGE inh: -10; Mcl1-Bid inh: 44; Bcl-xL primary: -8

Results for Cc1nc2cc(N3CCCCC3)c(NC(=O)c3ccncc3)cc2c(=O)n1Cc1ccc(Cl)cc1 ?
Mcl-1 Bim block: 2; Mcl1-Noxa inh: 11; MCL1 BIM primary: -2; GLD-1 TGE inh: -1; Mcl1-Bid inh: 57*; Bcl-xL primary: -1

How did N=c1oc2cc(O)ccc2cc1C(=O)Nc1ccccn1 do in these assays?
Mcl-1 Bim block: 0; Mcl1-Noxa inh: 13; MCL1 BIM primary: -7; GLD-1 TGE inh: 7; Mcl1-Bid inh: -20; Bcl-xL primary: 9

Results for C#CCN(Cc1ccco1)C(=O)c1ccc(OC2CCN(Cc3ccccn3)CC2)cc1 ?
MCL1 BIM primary: 2; GLD-1 TGE inh: 4; Bcl-xL primary: 11

What do the screens show for `Cc1nnc(C)n1/N=C/c1ccc(-c2ccccc2Cl)o1`?
MCL1 BIM primary: 6; GLD-1 TGE inh: 2; Bcl-xL primary: 6

How did O=C(Nc1ccc(N2CCCC2)cc1)c1ccc(Br)o1 do in these assays?
Mcl-1 Bim block: 3; Mcl1-Noxa inh: 94*; MCL1 BIM primary: 6; GLD-1 TGE inh: -3; Mcl1-Bid inh: -10; Bcl-xL primary: 7

Results for COc1cccc(/C=N/Nc2ncnc3c2[nH]c2ccc(C)cc23)c1OC ?
Mcl1-Noxa inh: 100*; MCL1 BIM primary: 5; GLD-1 TGE inh: -5; Mcl1-Bid inh: 35; Bcl-xL primary: 2

Results for O=C(/C=C/c1ccco1)N(Cc1ccccc1F)C1CCS(=O)(=O)C1 (configuration not stated) ?
MCL1 BIM primary: 12; GLD-1 TGE inh: 6; Bcl-xL primary: 9

What do the screens show for `O=[N+]([O-])c1cc(/C=N/n2c(-c3ccncc3)n[nH]c2=S)ccc1Cl`?
Mcl-1 Bim block: 4; Mcl1-Noxa inh: 65*; MCL1 BIM primary: 28; GLD-1 TGE inh: 4; Mcl1-Bid inh: -50; Bcl-xL primary: -31

What do the screens show for `COc1ccc(-n2c(=O)cc(N3CCOCC3)[nH]c2=O)cc1`?
Mcl-1 Bim block: -3; Mcl1-Noxa inh: 10; MCL1 BIM primary: 4; GLD-1 TGE inh: 1; Mcl1-Bid inh: 92*; Bcl-xL primary: 0

What do the screens show for `COc1ccc2c(N)c(C(=O)NN)[nH]c2c1`?
Mcl1-Noxa inh: 64*; MCL1 BIM primary: 3; GLD-1 TGE inh: 2; Mcl1-Bid inh: -195; Bcl-xL primary: 4
